# Laboratory results reported in the supplement of paper PMC13380429.
# Unmarked numbers belong to inactive results.
# Tested on: Vero E6 infected with SARS-CoV-2
# Assay: inhibition of SARS-CoV-2 cytopathic effect; higher = more antiviral protection, active = above 15
# Details: 833.33 nM; 48 h
row,SMILES,inhibition of SARS-CoV-2 cytopathic effect [%]
1,O=C(Nc1cccnc1)c1cc(-c2ccnc(F)c2)ccc1OCc1ccccc1,4.08
2,COc1ccccc1C(=O)Nc1cccc(NC(=O)c2cccc(C)c2)c1,0.39
3,CCC1(CC)C(=O)C=CNC1=O [pyrithyldione],-6.45
4,c1ccc(CCCCN2CCC(c3ccccc3)CC2)cc1,1.08
5,O=c1oc2ccccc2c(O)c1Cc1c(O)c2ccccc2oc1=O [dicoumarol],1.35
6,CC(C)NCC(O)COc1cccc2[nH]c3ccccc3c12 (centres undefined) [carazolol],0
7,CCN(c1ccccc1)c1cc(=NC)n(C)c(C)n1,-2.51
8,CC(C)(O)[C@@H]1[C@H]2OC(=O)[C@@H]1[C@]1(O)C[C@H]3O[C@]34C(=O)O[C@H]2[C@]14C [picrotin],-0.13
9,COc1ccc(-c2ccc3c(N4CCOCC4)nc(N4C[C@@H](C)O[C@@H](C)C4)nc3n2)cc1CO,0.86
10,O=c1[nH]cnc2c1ncn2[C@H]1CC[C@@H](CO)O1 [didanosine],3.97
11,CC(C)(C)CC(C)(C)c1ccc(O)c(Cc2ccc(Cl)cc2Cl)c1 [clofoctol],3.05
12,O=C(CNC(=O)c1cccc(C(F)(F)F)c1)N[C@@H]1CCN(Cc2ccc(Cl)cc2)C1 [teijin-compound-1],-1.99
13,O=C1c2cc(Cl)ccc2OC2CCON12 (centres undefined) [seclazone],0.75
14,Nc1ncnc2c1ncn2[C@H]1CC[C@@H](CO)O1 [dideoxyadenosine],1.23
